# In PubChem BioAssay (NCATS):
# A number with no mark means an inactive call. Inconclusive results are not listed. A call without a number means that no potency is given here. The source made the active and inactive calls. Calls follow the shape of the dose curve; as a rule, active = well fitted curve in the direction sought with a large enough effect; inconclusive = small, poorly fitted or top-dose-only effect, or another doubt; inactive = no such curve, though single readings can be large; an effect the other way counts as inactive or inconclusive.
# Assays:
# [1] = HPAF-II Cancer Cell Toxicity qHTS against the NCATS CANVASS Library (AID 1347346); also: nearly all actives have a fitted effect of over 55% in size; also: potency is read from the fitted curve at half-maximal effect; as to activity change, negative = cytotoxicity: series mostly up to about 38 µM
# Method in brief: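 Cytotoxicity read-out was CellTiter-Glo luminescence after 72 h at 37 degrees C exposure of HPAF-II cells (1000/well) to compounds in an 11-point titration.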
# [2] = SW1088 Cancer Cell Toxicity qHTS against the NCATS CANVASS Library (AID 1347350); also: nearly all actives have a fitted effect of over 75% in size; also: potency is read from the fitted curve at half-maximal effect; as to activity change, negative = cytotoxicity: series mostly up to about 38 µM
# Method in brief: (§1)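 Step one: seed 1000 cells per well. Step two: incubate 4 h. Step three: add test compounds in 11 concentrations. Step four: culture 72 h, then add CellTiter-Glo and record luminescence after 15min.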
# [3] = UWB1.289-WTBRCA1 Cancer Cell Toxicity qHTS against the NCATS CANVASS Library (AID 1347354)
# Method in brief: (§2)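 Toxicity was measured as CellTiter-Glo luminescence after 72 h exposure to an 11-point compound series. Compound was added to 1000 cells/well 4 h after seeding.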
# [4] = KB-8-5-11 Cancer Cell Toxicity qHTS against the NCATS CANVASS Library (AID 1347364); also: nearly all actives have a fitted effect of over 75% in size; also: potency is read from the fitted curve at half-maximal effect
# Method in brief: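 Viability read as CellTiter-Glo luminescence after 72 h at 37 °C, 5% CO2. 11-point compound series on 500 KB-8-5-11 cells/well in DMEM/10% FBS. Follow-up plating included 1 uM tariquidar in the medium.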
# [5] = SDT Cancer Cell Toxicity qHTS against the NCATS CANVASS Library (AID 1347365); also: nearly all actives have a fitted effect of over 60% in size; also: potency is read from the fitted curve at half-maximal effect;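 as to activity change, negative = cytotoxicity: SDT canine glioma cells 500 per well in 1536 well plates; series mostly up to about 46 µM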
# Method in brief: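 Cytotoxicity taken from CellTiterGlo ATP luminescence after 72 hr at 37C, 5% CO2. Canine glioma line SDT, 500 cells/well, treated at 11 concentrations; bortezomib dose series as control.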
# [6] = qHTS for ATAD5 Agonist screened against the NCATS CANVASS Library (AID 1347367);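 also: luciferase reporter driven by ATAD5 which rises upon DNA damage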
# Method in brief: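 HEK293T-ATAD5 luc reporter; 2000 cells/well; 5hr settle; cpd 11-pt qHTS; 16hr 37C 5% CO2 dark; viability by CellTiter-Fluor (AFC fluorescence); then luciferase luminescence, 30min RT.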
# [7] = biological target: Nuclear receptor subfamily 1 group I member 3 (Homo sapiens) (UniProt Q14994); assay: qHTS for Constitutive Androstane Receptor (CAR) Antagonist screened against the NCATS CANVASS Library (AID 1347372); also: potency is read from the fitted curve at half-maximal effect;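 as to activity change, negative = inhibition: cells stimulated with 50 nM CITCO agonist so inhibition reflects antagonism; series mostly up to about 46 µM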
# Method in brief: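 Antagonist mode: compound added alongside 50 nM CITCO to HepG2-hCAR-CYP2B6 reporter cells, 24hr at 37C. Viability by CellTiter-Fluor fluorescence, then CAR-driven luciferase by ONE-Glo luminescence.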
# [8] = biological target: Nuclear receptor subfamily 1 group I member 3 (Homo sapiens) (UniProt Q14994); assay: qHTS for Constitutive Androstane Receptor (CAR) Agonist screened against the NCATS CANVASS Library (AID 1347373);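 also: every well also contained 1.5 µM PK11195 alongside the test compound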; also: potency is read from the fitted curve at half-maximal effect
# Method in brief: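 Agonist mode with 1.5uM PK11195 present: compounds for 24hr on HepG2-hCAR-CYP2B6 cells. CellTiter-Fluor fluorescence (ex 405, em 540 nm) gives viability; ONE-Glo luminescence reports CAR activation.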
# [9] = qHTS for Hypoxia signaling pathway (HIF-1) antagonists against the NCATS CANVASS Library (AID 1347374); also: nearly all actives have a fitted effect of over 60% in size; also: potency is read from the fitted curve at half-maximal effect;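 as to activity change, negative = inhibition: HRE-bla ME-180 cells stimulated with cobalt chloride to stabilize HIF-1alpha; series mostly up to about 38 µM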
# Method in brief: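 Antagonism scored as loss of CoCl2-driven (60 uM stock added) HRE beta-lactamase signal, read by CCF4 FRET at 460/530 nm. Compounds were tested in an 11-point series on ME-180 reporter cells for 17 hrs at 37C, with parallel CellTiter-Glo cytotoxicity.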
# [10] = DH5-alpha competent E. coli microbial cell viability qHTS against the NCATS CANVASS Library (AID 1347377); conditions: outcome: dose series up to 46.1 µM unless noted
# Method in brief: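 Bacterial viability as ATP-dependent luminescence (BacTiter-Glo), read after overnight 37 °C exposure of DH5-alpha competent E. coli to compounds in 11-point titration.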
# [11] = qHTS for inhibitors of ER calcium dysfunction: SERCaMP assay screened against the NCATS CANVASS Library (AID 1347393); also: nearly all actives have a fitted effect of over 40% in size; also: potency is read from the fitted curve at half-maximal effect;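 as to activity change, negative = inhibition: series mostly up to about 77 µM; lower secreted reporter signal means inhibitor of ER calcium depletion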
# Method in brief: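 Thapsigargin-induced ER calcium depletion drives GLuc-SERCaMP secretion from SH-SY5Y cells; compounds given 16 h beforehand were scored by lowered coelenterazine luminescence after 4 h challenge.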
# [12] = qHTS for inhibitors of Wild type Zika virus screened against the NCATS CANVASS Library (AID 1347396);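 also: ATP luminescence of surviving cells so rescue from viral cell killing; series mostly up to about 46 µM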
# Method in brief: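 Using ATP-based luminescence (CellTiter Glo), this screen scores rescue of Vero 766 cells from wild-type Zika killing at 72 h post-infection. Compounds are tested in a concentration series.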
# [13] = COV-362 Cancer Cell Toxicity qHTS against the NCATS CANVASS Library (AID 1347352); also: potency is read from the fitted curve at half-maximal effect; as to activity change, negative = cytotoxicity: series mostly up to about 38 µM
# Method in brief: as §2
# [14] = HEK-293 Cancer Cell Toxicity qHTS against the NCATS CANVASS Library (AID 1347355); also: nearly all actives have a fitted effect of over 65% in size; also: potency is read from the fitted curve at half-maximal effect; as to activity change, negative = cytotoxicity: series mostly up to about 46 µM; as to outcome: series mostly up to about 46 µM
# Method in brief: as §2
# [15] = Secretion counterscreen for inhibitors of the SERCaMP assay screened against the NCATS CANVASS Library (AID 1347390);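 also: light from luciferase secreted into medium read as a measure of general secretion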; also: potency is read from the fitted curve at half-maximal effect; as to activity change, negative = inhibition: series mostly up to about 77 µM
# Method in brief: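 SH-SY5Y-GLuc STOP cells; 4 h attach; cpds 0.001 - 77 uM (qHTS, 11 pts), 20 h 37C/5% CO2; coelenterazine in glow buffer; luminescence, 5 s exposure.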
# [16] = UWB1.289 Cancer Cell Toxicity qHTS against the NCATS CANVASS Library (AID 1347347); also: nearly all actives have a fitted effect of over 60% in size; as to activity change, negative = cytotoxicity: series mostly up to about 38 µM
# Method in brief: as §1
# [17] = Panc-1005 Cancer Cell Toxicity qHTS against the NCATS CANVASS Library (AID 1347349); also: series mostly up to about 38 µM; nearly all actives have a fitted effect of over 60% in size
# Method in brief: as §1
# [18] = U-118MG Cancer Cell Toxicity qHTS against the NCATS CANVASS Library (AID 1347351); as to activity change, negative = cytotoxicity: series mostly up to about 38 µM
# Method in brief: as §1
# [19] = qHTS for Hypoxia signaling pathway (HIF-1) agonists against the NCATS CANVASS Library (AID 1347375)
# Method in brief: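 Beta-lactamase reporter under HRE control in ME-180 cells; compounds (11-point qHTS series) added after 5 hrs plating, then 17 hrs at 37C. FRET substrate read after 2 hr; same-well CellTiter-Glo luminescence gave viability and normalization.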
# [20] = OV-KATE Cancer Cell Toxicity qHTS against the NCATS CANVASS Library (AID 1347345)
# Method in brief: as §1
# Sequence of Nuclear receptor subfamily 1 group I member 3 (Homo sapiens) (Q14994 whole entry, looked up): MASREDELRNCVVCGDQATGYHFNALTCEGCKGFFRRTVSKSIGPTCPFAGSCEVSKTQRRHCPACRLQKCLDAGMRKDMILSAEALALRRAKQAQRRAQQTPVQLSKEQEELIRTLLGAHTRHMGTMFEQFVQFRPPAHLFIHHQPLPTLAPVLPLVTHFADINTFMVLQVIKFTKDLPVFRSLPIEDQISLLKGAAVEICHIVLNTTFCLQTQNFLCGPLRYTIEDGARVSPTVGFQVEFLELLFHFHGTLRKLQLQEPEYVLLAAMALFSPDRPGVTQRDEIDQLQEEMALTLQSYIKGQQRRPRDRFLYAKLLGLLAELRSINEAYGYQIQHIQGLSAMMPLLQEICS
compound,measurement,setting,value
C/C1=C/[C@@H](C)[C@H](O)[C@@H](O)/C=C/CC/C=C/C(=O)O[C@@H]1[C@H](C)C(=O)/C=C/CC1CC(=O)NC(=O)C1,Potency,[1],inactive
same,Potency,[2],inactive
same,Potency,[3],inactive
same,Potency,[4],inactive
same,Potency,[5],18.7 µM (active)
same,Potency,[6],inactive
same,Potency,[7],2.09 µM (active)
same,Potency,[8],inactive
same,Potency,[9],16.7 µM (active)
same,outcome,[10],inactive
same,Potency,[11],inactive
same,outcome,[12],inactive
CO/C=C/C(=O)c1cc2cnc3c(N)cc(=NC(=O)C(C)C)c([nH]1)c23,Potency,[13],211 nM (active)
same,Potency,[14],166 nM (active)
same,Potency,[4],0.296 µM (active)
same,Potency,[5],0.372 µM (active)
same,Potency,[7],0.295 µM (active)
same,Potency,[8],inactive
same,Potency,[9],0.0334 µM (active)
same,outcome,[10],inactive
same,Potency,[15],1.72 µM (active)
same,Potency,[11],inactive
CCC(=O)N[C@@H](C[C@H](C)C(Cl)(Cl)Cl)C(=O)N1C(=O)C=C(OC)[C@@H]1C[C@H](C)CCl,Potency,[1],16.8 µM (active)
same,Potency,[2],16.8 µM (active)
same,Potency,[14],inactive
same,Potency,[4],inactive
same,Potency,[5],inactive
same,Potency,[6],inactive
same,Potency,[7],10.5 µM (active)
same,Potency,[15],inactive
same,outcome,[12],inactive
COc1c(O)cc2c(c1O)C(=O)c1c(coc1C)C2=O,Potency,[1],inactive
same,Potency,[16],inactive
same,Potency,[17],inactive
same,Potency,[13],inactive
same,Potency,[3],inactive
same,Potency,[14],inactive
same,Potency,[4],inactive
same,Potency,[8],inactive
same,Potency,[9],14.9 µM (active)
same,outcome,[10],inactive
same,Potency,[15],inactive
same,outcome,[12],inactive
COC(=O)C1=C[C@]23C[C@@H](C)CC[C@@H]2[C@@]2(C)CC[C@@H](C(C)C)[C@@](O)(O3)[C@@H]12,Potency,[1],18.8 µM (active)
same,Potency,[17],inactive
same,Potency,[18],inactive
same,Potency,[4],18.7 µM (active)
same,Potency,[6],inactive
same,Potency,[8],inactive
same,Potency,[9],inactive
same,outcome,[19],inactive
same,Potency,[15],inactive
same,Potency,[11],34.3 µM (active)
O=C1CC(c2ccc(O)cc2)Oc2cc(O)cc(O)c21 (centres undefined),Potency,[20],inactive
same,Potency,[1],inactive
same,Potency,[16],inactive
same,Potency,[17],inactive
same,Potency,[2],inactive
same,Potency,[18],inactive
same,Potency,[13],inactive
same,Potency,[3],inactive
same,Potency,[14],inactive
same,Potency,[4],inactive
same,Potency,[5],inactive
same,Potency,[6],inactive
same,Potency,[8],inactive
same,outcome,[10],inactive
same,Potency,[15],inactive
same,outcome,[12],inactive
COc1ccc([C@@H]2CC(=O)c3c(cc(O)c(C/C=C(\C)CCC=C(C)C)c3O)O2)cc1,"activity change, negative = cytotoxicity",[1],-11.2% [at 7.64 µM]
same,"activity change, negative = cytotoxicity",[17],-16.1% [at 7.64 µM]
same,outcome,[18],inactive [at 7.64 µM]
same,"activity change, negative = cytotoxicity",[13],1.08% [at 7.64 µM]
same,"activity change, negative = cytotoxicity",[3],-3.16% [at 7.64 µM]
same,"activity change, negative = cytotoxicity",[14],-14.6% [at 9.19 µM]
same,"activity change, negative = cytotoxicity",[5],0.771% [at 9.19 µM]
same,Potency,[8],3.05 µM (active)
same,"activity change, negative = inhibition",[9],8.62% [at 7.64 µM]
same,activation,[19],1.16% [at 7.64 µM]
same,"viability signal change, negative = cytotoxic",[10],8.04% [at 9.19 µM]
same,"activity change, negative = inhibition",[15],35.7% [at 15.3 µM]
C=C1C[C@]23C=CC(=O)[C@@](C)(CCCC(C)C(=O)N[C@@H](CO)C(=O)O)[C@@H]2C[C@@H]1CC3 (some centres undefined),Potency,[20],inactive
same,Potency,[1],inactive
same,Potency,[16],inactive
same,Potency,[17],inactive
same,Potency,[2],inactive
same,Potency,[13],inactive
same,Potency,[3],inactive
same,Potency,[14],inactive
same,Potency,[4],inactive
same,Potency,[5],inactive
same,Potency,[9],inactive
same,outcome,[19],inactive
same,outcome,[10],inactive
same,Potency,[15],inactive
same,Potency,[11],inactive
same,outcome,[12],inactive
CN1CC[C@@]23c4ccccc4N[C@@H]1[C@@]21CCN(C)[C@@H]3Nc2ccccc21,Potency,[20],inactive
same,Potency,[1],inactive
same,Potency,[16],inactive
same,Potency,[17],inactive
same,Potency,[2],inactive
same,Potency,[18],inactive
same,Potency,[13],inactive
same,Potency,[3],inactive
same,Potency,[14],inactive
same,Potency,[4],inactive
same,Potency,[5],inactive
same,Potency,[6],inactive
same,Potency,[7],inactive
same,Potency,[8],inactive
same,outcome,[10],inactive
same,Potency,[15],inactive
same,outcome,[12],inactive
